Test results reported in PubChem BioAssay (NCATS).
Results filed as inconclusive are left out. Active and inactive are the calls of the source. Unless noted, calls come from the whole dose curve; as a rule, active = well fitted curve in the direction sought with a large enough effect; inconclusive = small, poorly fitted or top-dose-only effect, or another doubt; inactive = no such curve, though single readings can be large; an effect the other way counts as inactive or inconclusive.

Columns and labels:
[1] = molecular target: Lysosomal acid glucosylceramidase (Homo sapiens) (UniProt P04062); experiment: Glucocerebrosidase-p2 (AID 348; in the data active = potency below about 10 µM; note: potency is the fitted concentration of half-maximal effect); details: purified GBA, blue fluorogenic substrate, 40 min
Sequence of Lysosomal acid glucosylceramidase (Homo sapiens) (P04062 whole entry, looked up): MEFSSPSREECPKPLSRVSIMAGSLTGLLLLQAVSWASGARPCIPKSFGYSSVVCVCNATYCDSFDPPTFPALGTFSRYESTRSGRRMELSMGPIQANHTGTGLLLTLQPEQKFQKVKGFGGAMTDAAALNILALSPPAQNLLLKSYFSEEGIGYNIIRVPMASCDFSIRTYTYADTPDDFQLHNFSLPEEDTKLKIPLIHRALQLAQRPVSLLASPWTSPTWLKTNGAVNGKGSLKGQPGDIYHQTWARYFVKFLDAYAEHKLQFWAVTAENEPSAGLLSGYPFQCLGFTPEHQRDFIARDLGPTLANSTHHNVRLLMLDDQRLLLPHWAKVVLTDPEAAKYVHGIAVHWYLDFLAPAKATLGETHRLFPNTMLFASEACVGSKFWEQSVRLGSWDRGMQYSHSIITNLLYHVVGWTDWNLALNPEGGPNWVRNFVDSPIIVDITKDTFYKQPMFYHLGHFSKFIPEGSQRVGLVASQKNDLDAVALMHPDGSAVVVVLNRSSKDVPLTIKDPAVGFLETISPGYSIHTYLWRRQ
How it was run: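 Compounds titrated from 0.6 nM upwards against 0.2 nM enzyme in pH 5.9 citric acid/KH2PO4, taurocholate, tween-20; blue fluorogenic substrate 80 uM, 40 min room temperature, stopped and read Ex 365/Em 440 for AC50.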

[2] = AP1 Signaling Pathway (AID 357; active = well fitted curve in either direction with a large enough effect, not every such curve was filed as active;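 note: ME-180 reporter cells stimulated with EGF at its EC50 level; % is set by controls: 0 for no effect and ±100 for the full control effect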); details: ME-180 AP-1-bla reporter, EGF-induced, beta-lactamase ratio, 5 h; at 7.69 µM (top of the series) unless noted
How it was run: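 First, ME-180 AP-1-bla cells were cultured overnight at 37 °C in low-serum Opti-MEM. Next, titrated compounds with EC50 EGF were incubated 5 hours. Finally, CCF4 was added for 2.5 hours and the 460/530 nm ratio recorded.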

[3] = molecular target: Cytochrome P450 1A2 (Homo sapiens) (UniProt P05177); experiment: p450-cyp1a2 (AID 410; calls by dose curve; note: potency is the fitted concentration of half-maximal effect)
Sequence of Cytochrome P450 1A2 (Homo sapiens) (P05177 whole entry, looked up): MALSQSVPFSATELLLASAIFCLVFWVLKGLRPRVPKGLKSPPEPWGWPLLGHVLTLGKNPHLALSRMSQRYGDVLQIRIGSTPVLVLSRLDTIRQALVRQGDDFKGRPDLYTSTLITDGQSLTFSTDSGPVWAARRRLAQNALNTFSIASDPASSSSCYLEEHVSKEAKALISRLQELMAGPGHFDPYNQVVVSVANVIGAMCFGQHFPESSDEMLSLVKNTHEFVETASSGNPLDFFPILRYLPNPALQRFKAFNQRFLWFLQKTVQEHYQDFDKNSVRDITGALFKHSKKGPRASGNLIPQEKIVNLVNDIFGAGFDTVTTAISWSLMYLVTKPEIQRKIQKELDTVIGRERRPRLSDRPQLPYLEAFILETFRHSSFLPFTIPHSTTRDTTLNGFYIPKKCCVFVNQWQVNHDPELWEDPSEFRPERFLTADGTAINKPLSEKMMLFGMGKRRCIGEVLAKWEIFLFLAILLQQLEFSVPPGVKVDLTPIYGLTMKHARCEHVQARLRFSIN
How it was run: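 Luminescent readout of luciferin formed from Luciferin-ME by human CYP1A2; data normalized against complete inhibition by 57 uM furafylline. Enzyme 20nM, substrate 100uM at Km, 100mM KPO4 buffer, 60 min reaction at room temperature.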

[4] = NFAT Signaling Pathway (AID 444; active = well fitted curve in either direction with a large enough effect, not every such curve was filed as active;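 note: carbachol stimulus at about its EC50 of 1 µM final; % is set by controls: 0 for no effect and ±100 for the full control effect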); details: Jurkat NFAT-bla M1, carbachol, beta-lactamase ratio, 5 h; at 7.69 µM (top of the series) unless noted
How it was run: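 Jurkat cells with NFAT-driven β-lactamase reporter and co-expressed M1 receptor, stimulated with carbachol (final 1 uM, ~EC50), compound titration, 5 h at 37 °C. CCF4 loaded 1 h at RT; 460/530 nm ratio gave %activity and AC50.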

[5] = molecular target: Glucocorticoid receptor (Homo sapiens) (UniProt P04150); experiment: GR-GFP Redistribution (AID 450;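 active = compounds whose dose series gives a full or clear partial fitted curve of increased nuclear translocation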; note: potency is the fitted concentration of half-maximal effect); details: U2OS GR-GFP nuclear translocation, laser cytometry, 2 h
Sequence of Glucocorticoid receptor (Homo sapiens) (P04150 whole entry, looked up, the tested form may be a part): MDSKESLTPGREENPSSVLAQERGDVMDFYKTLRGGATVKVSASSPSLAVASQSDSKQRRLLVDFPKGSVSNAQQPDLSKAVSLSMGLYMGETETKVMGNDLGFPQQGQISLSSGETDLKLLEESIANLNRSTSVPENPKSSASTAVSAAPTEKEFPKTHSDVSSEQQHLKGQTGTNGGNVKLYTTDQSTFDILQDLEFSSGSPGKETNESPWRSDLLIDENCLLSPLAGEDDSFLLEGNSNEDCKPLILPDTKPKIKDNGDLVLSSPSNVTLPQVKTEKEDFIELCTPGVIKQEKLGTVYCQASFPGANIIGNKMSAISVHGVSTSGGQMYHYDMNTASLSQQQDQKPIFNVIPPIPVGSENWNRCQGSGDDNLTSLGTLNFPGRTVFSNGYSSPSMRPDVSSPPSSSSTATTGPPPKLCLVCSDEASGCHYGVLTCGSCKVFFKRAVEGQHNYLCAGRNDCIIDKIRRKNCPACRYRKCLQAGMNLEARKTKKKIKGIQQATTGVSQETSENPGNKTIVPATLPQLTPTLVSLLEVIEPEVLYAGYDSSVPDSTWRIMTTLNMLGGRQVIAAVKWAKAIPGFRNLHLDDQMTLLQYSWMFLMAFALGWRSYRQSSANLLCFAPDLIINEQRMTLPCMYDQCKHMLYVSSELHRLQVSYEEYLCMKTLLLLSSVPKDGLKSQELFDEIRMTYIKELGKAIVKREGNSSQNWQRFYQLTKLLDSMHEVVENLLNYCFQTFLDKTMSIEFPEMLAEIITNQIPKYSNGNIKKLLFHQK

[6] = molecular target: Glucocorticoid receptor (Homo sapiens) (UniProt P04150); experiment: GR-EFC Redistribution (AID 451; calls by dose curve; note: potency is the fitted concentration of half-maximal effect); details: CHO-K1 GR-EFC translocation, beta-gal luminescence, 2 h
How it was run: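 CHO-K1 cells expressing nuclear EA and GR-ED fragments of b-gal; compounds titrated up to 46 uM final, 2 h at 37 C. GR nuclear translocation read as complemented b-gal luminescence after 1 h RT detection.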

[7] = molecular target: Mitogen-activated protein kinase 10 (Mus musculus) (UniProt Q61831); experiment: JNK3 AlphaScreen Assay (AID 530; active = well fitted curve in either direction with a large enough effect, not every such curve was filed as active;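 note: kinase came from lysate of stimulated human HepG2 cells; signal reports phosphorylation of biotinylated GST-cJun 1-79 at Ser73 with 10 µM ATP; % is set by controls: 0 for no effect and ±100 for the full control effect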)
How it was run: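 Pre-activated (IL-1β/TNFα) JNK3 in HepG2 lysates phosphorylates biotin-GST-cJun(1-79), 10 uM ATP; anti-phospho-cJun(Ser73) AlphaScreen read at room temperature, pH 7.6 Tris buffer. Compounds pre-incubated 15 min as titrations.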

[8] = molecular target: 3',5'-cyclic-AMP phosphodiesterase 4B (Homo sapiens) (UniProt Q07343); experiment: qHTS Assay for Inhibitors of PDE-IV (AID 607; active = well fitted activation curve with a large enough effect in the main read-out, with a control signal flat, not every such curve was filed as active; note: % of control where 0% means no effect)
Sequence of 3',5'-cyclic-AMP phosphodiesterase 4B (Homo sapiens) (Q07343 whole entry, looked up): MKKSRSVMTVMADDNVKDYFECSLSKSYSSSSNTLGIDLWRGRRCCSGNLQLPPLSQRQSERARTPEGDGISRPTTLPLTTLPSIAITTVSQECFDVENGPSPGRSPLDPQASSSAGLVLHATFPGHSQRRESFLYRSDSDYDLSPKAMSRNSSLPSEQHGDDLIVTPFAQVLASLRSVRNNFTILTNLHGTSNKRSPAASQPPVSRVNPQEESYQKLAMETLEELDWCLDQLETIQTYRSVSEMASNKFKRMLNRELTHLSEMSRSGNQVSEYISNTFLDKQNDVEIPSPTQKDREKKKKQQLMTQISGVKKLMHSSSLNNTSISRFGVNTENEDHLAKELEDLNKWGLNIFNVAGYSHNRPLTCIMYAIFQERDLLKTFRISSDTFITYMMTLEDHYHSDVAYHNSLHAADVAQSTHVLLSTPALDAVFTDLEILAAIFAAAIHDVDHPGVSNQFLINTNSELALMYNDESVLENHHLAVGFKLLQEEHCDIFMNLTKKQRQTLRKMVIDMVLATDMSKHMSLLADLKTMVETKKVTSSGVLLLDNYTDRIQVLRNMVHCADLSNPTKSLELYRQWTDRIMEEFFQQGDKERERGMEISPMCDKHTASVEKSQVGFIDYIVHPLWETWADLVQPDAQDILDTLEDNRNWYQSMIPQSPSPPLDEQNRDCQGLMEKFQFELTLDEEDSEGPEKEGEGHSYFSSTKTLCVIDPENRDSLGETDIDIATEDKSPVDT
How it was run: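 HEK293 ACTOne cells with CNG channel (1000/well), endogenous PDE4; membrane potential dye, compounds up to 22.9 uM final. Fluorescence Ex 535/Em 590; RO 20-1724 (100 uM final) as reference.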

[9] = molecular target: Cytochrome P450 3A4 (Homo sapiens) (UniProt P08684); experiment: qHTS Assay for Activators of Cytochrome P450 3A4 (AID 885); note: nearly all actives have a fitted effect of over 65% in size
Sequence of Cytochrome P450 3A4 (Homo sapiens) (P08684 whole entry, looked up): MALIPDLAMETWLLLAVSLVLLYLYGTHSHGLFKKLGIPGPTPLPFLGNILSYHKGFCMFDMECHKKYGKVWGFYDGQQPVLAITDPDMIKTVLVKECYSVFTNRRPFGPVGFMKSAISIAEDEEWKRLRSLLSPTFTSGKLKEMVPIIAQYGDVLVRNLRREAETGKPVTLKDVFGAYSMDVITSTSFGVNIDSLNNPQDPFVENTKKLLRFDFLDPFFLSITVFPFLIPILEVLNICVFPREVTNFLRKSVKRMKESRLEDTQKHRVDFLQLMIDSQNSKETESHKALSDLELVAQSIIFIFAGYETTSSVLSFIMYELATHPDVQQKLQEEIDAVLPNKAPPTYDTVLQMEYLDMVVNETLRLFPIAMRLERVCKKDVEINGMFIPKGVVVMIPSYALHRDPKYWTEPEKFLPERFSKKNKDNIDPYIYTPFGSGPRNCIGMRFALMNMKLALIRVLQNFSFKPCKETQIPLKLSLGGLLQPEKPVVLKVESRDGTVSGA
How it was run: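 Human CYP3A4 (20 nM) with Luciferin-PPXE at 25 uM (its KM) in 200 mM KPO4; 10 min compound preincubation, then NADPH regeneration and 60 min reaction at RT. Luciferin read by luminescence; normalized to 57 uM ketoconazole full inhibition.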

[10] = qHTS Assay for Identification of Small Molecule Agonists for Hypoxia Response Element Signaling Pathway (AID 914; active = well fitted activation curve with a large enough effect in the signal ratio, with a control signal flat, not every such curve was filed as active; the % refers to the signal ratio; note: potency is the fitted concentration of half-maximal effect); details: ME-180 HRE-bla reporter, beta-lactamase ratio, CoCl2, 17 h; activation: stronger effect = higher value
How it was run: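 Positive modulation of EC50 CoCl2-induced hypoxia response element signaling is measured in ME-180 cells with a beta-lactamase reporter. Compounds are titrated, incubation runs 17 hours, and %Activity derives from the blue/green ratio.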

[11] = molecular target: Dual specificity protein kinase CLK4 (Homo sapiens) (UniProt Q9HAZ1); experiment: qHTS Assay for Inhibitors of CDC-like Kinase 4 (Kinase-Glo Assay) (AID 1770); note: % is set by controls: 0 for no effect and ±100 for the full control effect; nearly all actives have a fitted effect of over 65% in size
Sequence of Dual specificity protein kinase CLK4 (Homo sapiens) (Q9HAZ1 whole entry, looked up): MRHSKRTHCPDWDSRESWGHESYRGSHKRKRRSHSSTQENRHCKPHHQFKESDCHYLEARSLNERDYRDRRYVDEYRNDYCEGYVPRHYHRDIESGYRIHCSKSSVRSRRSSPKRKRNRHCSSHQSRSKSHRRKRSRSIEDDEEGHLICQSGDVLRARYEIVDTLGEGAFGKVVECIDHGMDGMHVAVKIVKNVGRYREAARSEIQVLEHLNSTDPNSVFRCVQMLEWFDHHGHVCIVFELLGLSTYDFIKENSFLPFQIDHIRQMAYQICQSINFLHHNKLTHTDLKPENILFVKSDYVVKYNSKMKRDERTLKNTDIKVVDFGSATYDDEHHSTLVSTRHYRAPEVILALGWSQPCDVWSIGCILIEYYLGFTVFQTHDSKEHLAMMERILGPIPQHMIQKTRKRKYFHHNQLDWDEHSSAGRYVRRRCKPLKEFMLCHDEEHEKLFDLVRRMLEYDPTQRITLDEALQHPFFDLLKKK
How it was run: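 Recombinant human Clk4 (25 nM) phosphorylated RS repeat peptide (100 uM) with 1 uM ATP in Tris pH 7.5/MgCl2/EGTA/DTT/Triton buffer for 4.5 h at room temperature. Residual ATP was quantified by Kinase-Glo luciferase luminescence.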

[12] = molecular target: Dual specificity protein kinase CLK4 (Homo sapiens) (UniProt Q9HAZ1); experiment: qHTS Assay for Inhibitors of CDC-like Kinase 4 (ADP-Glo Assay) (AID 1771); note: % is set by controls: 0 for no effect and ±100 for the full control effect; nearly all actives have a fitted effect of over 70% in size
How it was run: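 Luminescence from ADP-Glo reports ADP produced by 25 nM Clk4 acting on 100 uM RS repeat peptide with 1 uM ATP over 1 hr at room temperature; residual ATP is depleted before ADP is converted to ATP for detection.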

[13] = molecular target: Dual specificity protein kinase CLK4 (Homo sapiens) (UniProt Q9HAZ1); experiment: qHTS Assay for Inhibitors of CDC-like Kinase 4 (ADP-FP Assay) (AID 1795); note: % is set by controls: 0 for no effect and ±100 for the full control effect; nearly all actives have a fitted effect of over 60% in size
How it was run: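 Recombinant human Clk4 (6.25 nM) phosphorylated RS repeat peptide (100 uM) with 1 uM ATP in Tris pH 7.5/MgCl2/EGTA/DTT/Triton buffer for one hour. ADP was quantified by Transcreener competitive fluorescence polarization against an ADP calibration curve.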

[14] = molecular target: Ubiquitin carboxyl-terminal hydrolase 1 (Homo sapiens) (UniProt O94782); experiment: Inhibitors of USP1/UAF1: Pilot qHTS (AID 504865);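 note: rhodamine fluorescence freed from ubiquitin-rhodamine substrate followed over time; top concentration of the series differs between compounds; % is set by controls: 0 for no effect and ±100 for the full control effect; nearly all actives have a fitted effect of over 35% in size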
Sequence of Ubiquitin carboxyl-terminal hydrolase 1 (Homo sapiens) (O94782 whole entry, looked up): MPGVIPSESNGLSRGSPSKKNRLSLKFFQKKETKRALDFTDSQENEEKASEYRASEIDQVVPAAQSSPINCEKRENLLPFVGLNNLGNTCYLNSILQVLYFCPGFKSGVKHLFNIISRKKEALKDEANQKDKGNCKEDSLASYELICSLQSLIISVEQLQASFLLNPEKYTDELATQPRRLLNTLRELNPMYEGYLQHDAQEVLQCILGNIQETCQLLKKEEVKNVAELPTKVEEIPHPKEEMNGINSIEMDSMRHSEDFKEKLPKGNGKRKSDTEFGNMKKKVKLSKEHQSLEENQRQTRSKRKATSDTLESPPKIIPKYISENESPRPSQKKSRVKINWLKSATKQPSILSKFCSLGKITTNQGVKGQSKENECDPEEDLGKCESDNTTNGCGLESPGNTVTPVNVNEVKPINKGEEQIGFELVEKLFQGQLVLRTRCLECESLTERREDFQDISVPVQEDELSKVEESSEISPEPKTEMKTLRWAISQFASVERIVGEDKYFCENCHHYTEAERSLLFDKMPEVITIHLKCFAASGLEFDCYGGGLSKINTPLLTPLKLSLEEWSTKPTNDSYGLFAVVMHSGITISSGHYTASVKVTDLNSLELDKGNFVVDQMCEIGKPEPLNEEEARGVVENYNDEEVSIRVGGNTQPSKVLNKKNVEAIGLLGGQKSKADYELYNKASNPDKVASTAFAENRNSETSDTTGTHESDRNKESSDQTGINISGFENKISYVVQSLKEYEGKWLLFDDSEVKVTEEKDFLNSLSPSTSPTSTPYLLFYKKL
How it was run: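 USP1/UAF1 complex (1nM) preincubated with compound 15 min at room temperature, then Ub-Rho substrate (150nM final) added. Fluorescence read kinetically at 480/540 nm, 6 reads every 60 seconds. Buffer: 50mM HEPES pH 7.8, 0.5mM EDTA, 0.1 mg/ml BSA, 1mM TCEP, 0.01% Tween-20.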

[15] = Counterscreen qHTS for small molecule stabilizers of the endoplasmic reticulum resident proteome: GLuc-NoTag assay (AID 1508627);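 note: SH-SY5Y cells given compound then 100 nM thapsigargin to empty ER calcium; 0% = thapsigargin alone and -100% = DMSO vehicle control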
How it was run: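 SH-SY5Y cells stably expressing constitutively secreted GLuc without SERCaMP tag, exposed to compound for 19 hr, then to 100 nM thapsigargin for 4 hr at 37C. Medium luciferase was read by coelenterazine luminescence without lysis.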

[16] = Cell Viability qHTS for small molecule stabilizers of the endoplasmic reticulum resident proteome (AID 1508629); details: cell viability counter-screen, 100 nM thapsigargin for final 4 h;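 note: human SH-SY5Y neuroblastoma cells carrying the GLuc-SERCaMP reporter; compound exposure about 46 h in total before the viability read; % is set by controls: 0 for no effect and ±100 for the full control effect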
[17] = Confirmatory qHTS for small molecule stabilizers of the endoplasmic reticulum resident proteome: Secreted ER Calcium Modulated Protein (SERCaMP) assay (AID 1508628); note: potency is the fitted concentration of half-maximal effect; nearly all actives have a fitted effect of over 40% in size
How it was run: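 SH-SY5Y cells stably expressing GLuc-SERCaMP, treated 16 h with compound (primary 1.53, 7.67, 38.3 uM; confirmation 11 concentrations, up to 76.6 uM), then 100 nM thapsigargin for 4 h. Secreted Gaussia luciferase in medium read by coelenterazine luminescence.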

[18] = Stat Signaling Pathway (AID 446; active = well fitted curve in either direction with a large enough effect, not every such curve was filed as active); details: ME-180 SIE beta-lactamase reporter, IL-6 stimulated, 5 h; at 7.69 µM (top of the series) unless noted
How it was run: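 ME-180 cells carrying a SIE-driven beta-lactamase reporter are stimulated with 40 pM IL-6 for 5 h at 37C in the presence of compound. The 460/530 nm FRET substrate ratio is read after 2.5 h at RT. Data are normalised to 300 pM IL-6 and to 125 nM JAK inhibitor controls.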

[19] = molecular target: Cytochrome P450 2C19 (Homo sapiens) (UniProt P33261); experiment: qHTS Assay for Inhibitors and Substrates of Cytochrome P450 2C19 (AID 899); note: % is set by controls: 0 for no effect and ±100 for the full control effect; nearly all actives have a fitted effect of over 60% in size
Sequence of Cytochrome P450 2C19 (Homo sapiens) (P33261 whole entry, looked up): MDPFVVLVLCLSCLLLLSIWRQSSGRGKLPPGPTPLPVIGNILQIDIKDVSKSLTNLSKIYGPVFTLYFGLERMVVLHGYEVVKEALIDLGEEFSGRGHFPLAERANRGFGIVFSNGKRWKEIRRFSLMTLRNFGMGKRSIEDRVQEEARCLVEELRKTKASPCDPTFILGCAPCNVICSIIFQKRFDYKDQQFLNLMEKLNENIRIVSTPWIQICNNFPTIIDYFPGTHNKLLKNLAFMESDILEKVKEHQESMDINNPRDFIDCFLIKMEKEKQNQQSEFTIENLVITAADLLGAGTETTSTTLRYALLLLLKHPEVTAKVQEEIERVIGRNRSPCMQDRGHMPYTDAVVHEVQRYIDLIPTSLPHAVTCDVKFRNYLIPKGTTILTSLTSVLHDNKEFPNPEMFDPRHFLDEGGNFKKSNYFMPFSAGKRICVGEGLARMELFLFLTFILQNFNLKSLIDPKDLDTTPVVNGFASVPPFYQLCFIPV
How it was run: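 5 nM human CYP2C19 with 10uM Luciferin-H EGE (at KM) in 50mM KPO4, compound preincubated 10 min at 37C, then NADPH regeneration for 60 min at 37C. Luciferin read by luminescence after detection reagent; normalized to 57uM ketoconazole as full inhibition.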

[20] = qHTS Assay for Lipid Storage Modulators (AID 1519; calls by dose curve); details: Drosophila S3 cells, BODIPY lipid droplet/cell ratio, laser cytometry, cells loaded with oleic acid; for activity change, negative = inhibition: at 57.5 µM (top of the series)
How it was run: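 Cells seeded at 5,000 per well were treated with compounds over a concentration series and loaded with oleic acid (400 uM, as added). Lipid droplet fluorescence (488 nm excitation, 500-530 nm channel) was read by laser-scanning cytometry and normalized to 20 uM Triacsin C.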

[21] = molecular target: Cytochrome P450 3A4 (Homo sapiens) (UniProt P08684); experiment: qHTS Assay for Inhibitors and Substrates of Cytochrome P450 3A4 (AID 884); note: nearly all actives have a fitted effect of over 50% in size; note: potency is the fitted concentration of half-maximal effect
How it was run: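 20 nM human CYP3A4 with 25 uM Luciferin-PPXE (at KM) in 200 mM KPO4, preincubated 10 min with compound; NADPH regeneration started a 60 min RT reaction. Luciferin detected by luminescence, normalized to 57 uM ketoconazole as full inhibition.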

[22] = measured here: cell count channel max response
[23] = measured here: lipid channel max response

COCCn1c(=O)c(-c2cn(C)c3ccccc23)nc2cnc(N3CCNCC3)nc21
active: Potency [3] 12.6 µM | Potency [10] 3.16 µM
inactive: Potency [1] > 11.4 µM | activity change, negative = inhibition [2] 16% | activity change, negative = inhibition [4] 18.5% | Potency [5] > 9.22 µM | Potency [6] > 46 µM | outcome [7] | Potency [8] | Potency [9] | Potency [11] | Potency [12] | Potency [13] | Potency [14] | Potency [15] | max response [16] -7.1%

CN(C)c1nccc(N(Cc2ccccc2)Cc2ccccc2)c1C#N
inactive: Potency [15] | max response [16] -2.77%

O=C(CCCN1C(=O)c2cccc3cccc(c23)C1=O)N1CCN(Cc2ccc3c(c2)OCO3)CC1
inactive: max response [16] -13.9%
active: Potency [17] 27.3 µM

Cc1nc2cnc(N3CCNCC3)nc2n(Cc2ccc(F)cc2)c1=O
inactive: Potency [1] > 11.4 µM | activity change, negative = inhibition [2] 7.46% | activity change, negative = inhibition [4] -14.9% | activity, negative = inhibition [18] 7.66% | Potency [5] > 9.22 µM | Potency [6] > 46 µM | outcome [7] | Potency [9] | Potency [19] | activity change, negative = inhibition [20] 2.97% | max response [16] 11.4%
14.9%: max response [20, 22]
19.5%: max response [20, 23]
active: Potency [3] 12.6 µM | Potency [17] 20 µM

COc1ccc(-n2c(=O)c(-c3ccccc3)nc3cnc(N4CCN(C)CC4)nc32)cc1
22%: max response [20, 22]
20%: max response [20, 23]
inactive: activity change, negative = inhibition [2] 14.5% | activity change, negative = inhibition [4] 5.17% | activity, negative = inhibition [18] 12.2% | Potency [5] > 9.22 µM | Potency [6] > 46 µM | outcome [7] | Potency [8] | Potency [21] | activity change, negative = inhibition [20] 0.696% | Potency [11] | Potency [12] | Potency [13] | Potency [14] | max response [16] 12.9%
active: Potency [3] 20 µM | Potency [17] 25.1 µM

Cc1nc2cnc(N3CCNCC3)nc2n(Cc2cccs2)c1=O
inactive: Potency [1] > 11.4 µM | activity change, negative = inhibition [2] -0.143% | activity change, negative = inhibition [4] 6.53% | activity, negative = inhibition [18] 3.44% | Potency [5] > 9.22 µM | Potency [6] > 46 µM | outcome [7] | Potency [8] | Potency [9] | activity change, negative = inhibition [20] 6.29% | Potency [11] | Potency [12] | Potency [14] | max response [16] 3.08%
24.4%: max response [20, 22]
active: Potency [3] 0.631 µM | Potency [21] 3.16 µM | Potency [17] 25.1 µM
28.9%: max response [20, 23]
